Screens (PubChem BioAssay)
This excerpt belongs to a sample that is enriched for hits.
TTR transcr act: TTR transcription activation, primary screen; SH-SY5Y TTR promoter Gaussia luciferase, luminescence; 100% = recombinant luciferase protein wells; activation, % at 16.7 µM; 92,000 compounds, 1.3% hits; AID 1117267;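 active = activation above the mean of all tested compounds plus 3 SD, cut at about 9.5% in these data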;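 also: cells exposed to compounds for one day before reading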
TTR inh HuH7: decreases TTR transcription in HuH7 cells in activator counter-screen; shares compounds with TTR transcr act; HuH7 TTR promoter-Gaussia luciferase reporter, luminescence; inhibition, % at 16.7 µM; 1,100 compounds, 4% hits;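 active = average inhibition above the solvent-only control wells' mean plus 3 SD, cut at about 15% in these data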;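 also: inhibitors lower well luminescence so higher value means more inhibition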
TTR up confirm: human TTR transcription activation, confirmation; SHSY5Y TTR promoter Gaussia luciferase, luminescence; 100% = purified Lucia enzyme wells, no cells; 1,100 tested, under 10 active; activation, % at 16.7 µM; shares compounds with TTR transcr act;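 active = mean activation above a set limit taken from the earlier primary screen, cut at about 11% in these data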
Each line names hits and unclear results; the compound was inactive in the other large screens (follow-up assays come after a bar, where shown).

CCOc1cc(/C=C(\C#N)C(=O)NCC2CCCO2)ccc1O (stereo not given)	none
O=S1(=O)c2c(cccc2N2CC[C@H](O)C2)OCCCN1C1CC1	none
O=C(N1CCC(n2nc(-c3ccccc3)oc2=O)CC1)C1(c2ccccc2)CCCC1	none
O=S(=O)(Nc1ccccn1)c1cnc(Cl)c(Br)c1	TTR transcr act 20 | TTR inh HuH7 inactive | TTR up confirm inactive
CCOC(=O)c1c(C)[nH]c(C)c1C(=O)COC(=O)c1sccc1C	TTR transcr act 10.7 | TTR inh HuH7 inactive | TTR up confirm inactive
CN(C)S(=O)(=O)c1cccc(NC(=O)CSc2nncn2C)c1	TTR transcr act 12 | TTR inh HuH7 inactive | TTR up confirm inactive
C=CCOC(=O)C1=C(C)NC(C)=C(C(=O)OCC=C)C1c1ccco1	none
Cn1nc2c(c1C(=O)N1CCCC(C(=O)c3cc(F)ccc3F)C1)CCCC2 (stereo not given)	TTR transcr act 12 | TTR inh HuH7 inactive | TTR up confirm inactive
O=C(Nc1ccc2c(c1)OCO2)c1cccc(F)c1	none
CC1CCCN(C(=O)CCc2ccccc2)C1 (stereo not given)	none
CSc1ccc(-c2cnc(N3CCC(C(N)=O)CC3)s2)cc1	none
C[C@@H]1C(=O)O[C@@H]2CC34[C@H]5C[C@@H](C(C)(C)C)C36[C@H](OC(=O)[C@@H]6O)OC4(C(=O)O5)[C@@]12O (stereo not given in full)	TTR transcr act 23 | TTR inh HuH7 inactive | TTR up confirm inactive
CN(CCc1ccccc1)C(=O)c1cccc(NC(=O)Cc2cccc(NC(=O)C3CCN(C(=O)C4CC4)CC3)c2)c1	none
CCOC(=O)c1c(C=O)c(C)n(Cc2ccc(Cl)cc2)c1C	none
CC(C)c1ccccc1NC(=O)CN1C(=O)c2ccccc2C1=O	none
CCOC(=O)[C@]12CCCC=C1N(Cc1ccc(OC)cc1)C(=O)[C@@H]2CC(=O)N1CCCCC1	none
O=c1c2cnn(-c3ccccc3)c2nc(-c2cccs2)n1-c1cccc(Cl)c1	none
Cc1cc(C)cc(OCC(=O)O/N=C(\N)c2ccccn2)c1	none
Cc1cc(C(F)F)n2nc(C(=O)Nc3c(F)cc(F)cc3Br)nc2n1	none
CCn1c(=O)n2n(c1=O)[C@]1(C=C(C)C2)CN(Cc2ccc(OC)cc2OC)C(NC(=O)c2ccccc2)=N1	none
Cc1ccc(CSCCNC(=O)CN2C(=O)c3ccccc3S2(=O)=O)cc1	TTR transcr act 9.9 | TTR inh HuH7 inactive | TTR up confirm inactive
CCN(CC)CCNC(=O)C(=O)Nc1cc2c3c(c1)CC(=O)N3CCC2	none
CCOc1ccc(C(=O)N[C@H](C(=O)Nc2ccccc2OC)C(C)C)cc1	none
COc1cc(C(=O)NC2CCCCN(Cc3ccc(Cl)cc3)C2=O)cc(OC)c1OC (stereo not given)	none
CN(C)CCCNC(=O)c1ccc(Cl)c(S(=O)(=O)N(C)c2ccccc2)c1	none
CCOC(=O)Cn1nc2sc3ccccc3n2c(=O)c1=O	none
Cc1ccc(NC(=O)c2ncn(CCCNCCCN3CCCC3=O)n2)cc1C	none
Cc1ccc(CN2CCCCC(NC(=O)Nc3cccc(F)c3)C2=O)cc1 (stereo not given)	none
COC(=O)[C@]12C[C@H](CC(=O)NCc3ccc(C)o3)C(=O)N(Cc3ccco3)C1=C[C@H](COCc1ccccc1)O[C@@H]2C	none
CN(C)CCCNC(=O)c1ccc(-c2ccccc2)cc1	TTR transcr act 22.0 | TTR inh HuH7 inactive | TTR up confirm inactive
COC(=O)c1ccc(Cn2ccc3ccc(-c4ccc5ccn(C(=O)c6ccccc6OC)c5c4)cc32)cc1	none
